# Hits are enriched below; roughly 6.9% of the tested compounds scored in any of these assays.
# Giardia killer = Small Molecules that selectively kill Giardia lamblia: qHTS; Giardia lamblia trophozoite viability; activity change, % at 7.66 µM, hits read low; 340,000 tested, 0.15% active; in the data active means activity change below about -80%; inconclusive means between about -30% and that limit;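 further: parasites exposed to compound for two days anaerobically before the ATP read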
#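 Media and compound were dispensed first, then trophozoites at 100 cells/well; plates sat 48 hrs at 37 deg C without oxygen before ATP luminescence reagent was added and read after 15-30 min at room temperature.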
# S-ASM inh = Inhibitors of Secretory Acid Sphingomyelinase (S-ASM): qHTS | Potency, µM (top dose mostly 57.5 µM), most hits filed as inhibitors | 340,000 tested, 0.006% active | Sphingomyelin phosphodiesterase (Homo sapiens), P17405 | placental ASM, HMU-PC fluorogenic substrate, 60 min
# Target sequence (P17405 47-631 limits assumed): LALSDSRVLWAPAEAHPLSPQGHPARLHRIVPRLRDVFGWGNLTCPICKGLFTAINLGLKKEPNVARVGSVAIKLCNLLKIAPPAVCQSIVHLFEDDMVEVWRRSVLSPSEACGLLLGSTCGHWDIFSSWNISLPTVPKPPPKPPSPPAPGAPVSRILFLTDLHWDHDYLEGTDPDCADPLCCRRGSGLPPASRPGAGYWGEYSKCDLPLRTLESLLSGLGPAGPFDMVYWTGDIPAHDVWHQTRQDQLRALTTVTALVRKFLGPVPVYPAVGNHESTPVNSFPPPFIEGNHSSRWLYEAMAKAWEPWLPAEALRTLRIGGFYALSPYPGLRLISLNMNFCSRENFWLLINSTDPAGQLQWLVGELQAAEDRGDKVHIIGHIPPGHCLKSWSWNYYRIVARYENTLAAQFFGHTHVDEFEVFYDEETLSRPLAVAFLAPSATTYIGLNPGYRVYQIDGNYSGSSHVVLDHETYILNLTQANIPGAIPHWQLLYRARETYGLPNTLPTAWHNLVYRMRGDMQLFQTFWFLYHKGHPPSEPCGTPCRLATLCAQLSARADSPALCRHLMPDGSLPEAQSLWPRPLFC
#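 Human placenta-derived ASM enzyme was preincubated with compound for 10 minutes at room temperature, then given fluorogenic substrate HMU-PC0 (9 uM final) for 60 minutes at 37 °C; a pH 10 stop preceded fluorescence reading at Ex 386/Em 447 nm.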
# SW480 rereplic = A quantitative high throughput screen for small molecules that induce DNA re-replication in SW480 colon adenocarcinoma cells; 340,000 tested, 1.8% active; Potency, µM (top dose mostly 46.1 µM), hits mostly activators; SW480 DNA re-replication, Hoechst DNA content imaging, 48 h; further: nearly all actives have a fitted effect of over 55% in size
#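 250 cells/well; 23 nL cpd via pin tool; 48 hr, 37 C, 5% CO2; Hoechst 40 min; imager read of total nuclear intensity, ex 405/em 500-530 nm.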
# KB-3-1 cytotox = qHTS assay for MDR1-selective chemotherapeutics: Primary screen using the parental adenocarcinoma cell KB-3-1 | KB-3-1 viability, CellTiter-Glo ATP luminescence, 72 h | Potency, µM (top dose mostly 46.1 µM), actives largely listed as cytotoxic | 400,000 tested, 1.4% active | AID 1347075, 2019; further: nearly all actives have a fitted effect of over 60% in size
#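 Viability of parental KB-3-1 cells, measured by CellTiter-Glo luminescence, followed a 72 h incubation at 37 °C with pinned compounds in phenol-red-free DMEM containing 10% FBS.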
# MCF10A rerep = A quantitative high throughput screen for small molecules that induce DNA re-replication in MCF 10a normal breast cells | MCF 10A DNA re-replication, Hoechst nuclear intensity, 48 h | Potency, µM (series often up to 46.1 µM), usual class: activators | 350,000 tested, 2.9% active; further: nearly all actives have a fitted effect of over 50% in size
# KB-V1 MDR tox = qHTS assay for MDR1-selective chemotherapeutics: Primary screen using the drug-selected MDR subline cells KB-V1; KB-V1 MDR cells viability, CellTiter-Glo, 72 h; Potency, µM (series often up to 46.1 µM), hits mostly cytotoxic; 400,000 tested, 3.4% active; further: nearly all actives have a fitted effect of over 60% in size
#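 Drug-selected KB-V1 cells, grown in DMEM lacking phenol red with 10% FBS, receive compound titrations; after three days at 37 degrees C, surviving cell ATP is quantified by CellTiter-Glo luminescence and responses normalized and curve-fitted.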
# A number is an active result; - = inactive; ? = inconclusive; . = no result shown; [ ] = remark or other dose. Unless noted, the call rests on the fitted dose curve; in most records, active means well fitted curve in the direction sought with a large enough effect; inconclusive means small, poorly fitted or top-dose-only effect, or another doubt; inactive means no such curve, though single readings can be large; an effect the other way counts as inactive or inconclusive.
SMILES,Giardia killer,S-ASM inh,SW480 rereplic,KB-3-1 cytotox,MCF10A rerep,KB-V1 MDR tox
Nc1ccc(C(=O)n2c3ccccc3c3ccccc32)cc1,-,-,3.26µM,2.31µM,?,1.84µM
CCOC(=O)c1cnc2c(Cl)c(Cl)ccc2c1Nc1ccc(N(C)C)cc1,.,.,.,-,.,-
CCOC(=O)C(C(=O)OCC)c1cc(Br)c2noc3c2c1C(=O)c1ccccc1-3,-,-,?,5.17µM,?,?
COc1ccc2c(c1)-c1c(ssc1=S)C(C)(C)N2,-,-,-,-,11.6µM,?
CCCCOc1ccc(CNC(=O)c2ccc(NC(=O)N3CCSc4ncccc43)cc2)cc1,.,.,.,-,.,-
COc1ccc(/C=N/Nc2nc(-c3cccc(S(=O)(=O)N4CCCC4)c3)cs2)c(OC)c1,-,-,-,18.4µM,?,2.59µM
CC(C)(CNC(=S)NCCc1ccccc1)CNC(=S)NCCc1ccccc1,-,-,?,?,23.1µM,-
CCCC(=O)O[C@]1(C(=O)CCl)[C@@H](C)C[C@H]2[C@@H]3CCC4=CC(=O)C=C[C@]4(C)[C@@]3(F)C(=O)C[C@@]21C,-,-,-,-,?,13µM
CCOc1ccc(-c2nnn(CC(=O)NCc3ccco3)n2)cc1OCC,-,-,-,-,-,-
COCC1CCCCN1C(=O)c1cc(COc2ccc3ncccc3c2)on1 (centres undefined),-,-,-,?,-,?
O=C1/C(=C/c2ccc(O)cc2)COc2ccccc21,-,-,18µM,-,?,-
CCCNC(=O)C1(C)CCCN(C(=O)c2ccccc2OC(F)(F)F)C1 (centres undefined),.,.,.,-,.,-
COc1ccc(C2=NN(c3ccccc3)C(c3ccc(OC)c(OC)c3)C2)cc1 (centres undefined),-,-,14.6µM,?,?,-
N#Cc1cc2c(nc1SCC(=O)Nc1nccs1)CCCCC2,?,-,-,-,3.7µM,-
COc1ccc(C)cc1-n1nnnc1SCC(=O)Nc1cccnc1Cl,-,-,-,-,-,13µM
COc1ccc(OC)c(C2=Nn3c(nnc3-c3cc(OC)c(OC)c(OC)c3)SC2)c1,-,-,-,-,-,1.3µM
Cc1ccc(-c2noc(-c3ccccc3NC(=O)C3CC(=O)N(c4ccccc4C)C3)n2)cc1 (centres undefined),.,.,.,-,.,-
Cc1cccc(NC(=O)/C(C#N)=C/c2ccc(C)o2)c1,.,.,.,-,.,-
COc1cccc(C2CC(=O)Nc3cc4c(cc32)CCC4)c1 (centres undefined),-,-,8.2µM,7.31µM,5.17µM,5.8µM
COc1ccc(Cl)cc1NC(=O)Cn1c(=O)n(CCC(=O)NCc2ccc3c(c2)OCO3)c(=O)c2ccccc21,.,.,.,-,.,-
Cc1cccc(N2CCN(C(=O)C3CCN(S(=O)(=O)c4ccc5c(c4)oc(=O)n5C)CC3)CC2)c1C,.,.,.,-,.,-
O=S(=O)(c1ccc(Br)cc1)N1CCN(c2nc(-c3ccccc3)nc3ccccc23)CC1,-,.,.,-,.,-
CC(=O)NC(Cc1ccccc1)C(=O)N1CCN(C(=S)NCC(C)C)CC1 (centres undefined),-,-,-,-,-,-
Cc1cccc(-c2nc3c(cnn3-c3ccccc3)c(=O)n2-c2ccc(Cl)cc2)c1,.,.,.,?,.,-
O=C(c1ccc(CSc2nc3ccncc3n2Cc2cccc(F)c2)cc1)N1CCCCCC1,.,.,.,-,.,-
SMILES,Giardia killer,S-ASM inh,SW480 rereplic,KB-3-1 cytotox,MCF10A rerep,KB-V1 MDR tox
Nc1nc2ccccc2n1/N=C/c1ccc(Br)cc1,-,-,-,-,-,9.2µM
Cc1ccc(S(=O)(=O)Cc2ccc(C(=O)NCc3ccc4c(c3)OCO4)o2)cc1,-,-,-,-,-,9.2µM
CC1CCCN(C(=O)c2ccc3ncsc3c2)C1 (centres undefined),-,-,3.66µM,-,-,-
CCC(=O)OCOc1ccc(/C=C2/CCC(CN(C)C)C2=O)cc1 (centres undefined),-,-,12µM,?,?,?
Cc1csc(NC(=O)c2cc3c(s2)CCCCC3)n1,?,-,-,-,16µM,?
COc1ccc(-c2cc(=O)oc3c4c(ccc23)OCN(Cc2cccc(OC)c2)C4)cc1,.,.,.,-,.,?
COC(=O)[C@@]12C[C@@H](CC(=O)N3CCN(C(=O)c4ccco4)CC3)C(=O)N(Cc3ccc4c(c3)OCO4)C1=CCC(C)(C)C2,.,.,.,-,.,-
CCCCc1cc(=O)oc2cc(C)cc(OCC(=O)N3C[C@H]4C[C@@H](C3)c3cccc(=O)n3C4)c12,-,-,1.8µM,?,?,-
c1ccc2c(Nc3ccc(N4CCOCC4)cc3)nc(N3CCOCC3)nc2c1,-,-,?,-,?,?
O=C(CSc1ccc(-c2ccco2)nn1)Nc1ccccc1,-,-,-,-,-,18µM
Cc1c(/C=N/NC(=O)COc2ccccc2[N+](=O)[O-])c2ccccc2n1C,-,-,?,?,-,?
COc1ccccc1/C=C/c1nc(C#N)c(N2CCN(C)CC2)o1,.,.,.,-,.,-
CCc1ccc(NC(=S)NNC(=O)c2ccccc2OC(F)F)cc1,.,.,-,.,?,.
OC(Cc1ccccc1)c1ncc(-c2ccc(Cl)cc2)[nH]1 (centres undefined),.,.,.,?,.,12µM
Cc1cc(S(=O)(=O)Nc2ccc(C(=O)O)cc2)c(C)c(S(=O)(=O)c2ccc(Cl)cc2)c1,.,.,.,-,.,?
O=C(CCN1C(=O)/C(=C\c2ccccc2)SC1=S)N1CCCCC1,-,-,-,?,?,-
CC(=O)Nc1cccc(C(=O)/C=C/c2ccc(N(C)C)cc2)c1,-,-,?,-,?,?
CCN(CC(=O)Nc1c(F)cccc1F)C(=O)c1ccc(S(=O)(=O)N2CCC(C)CC2)cc1,-,-,-,-,-,20.6µM
Cc1ccc(C)c(N2CCN(C(=O)c3ccc4nc(-c5ccco5)c(-c5ccco5)nc4c3)CC2)c1,-,-,18.4µM,18.4µM,?,?
O=C(Oc1ccccc1/C=C\C(=O)c1cc2ccccc2o1)c1cccc(F)c1,-,-,?,-,18µM,?
Cc1ccc(C)c(OCc2cc(C(=O)N(C)Cc3nccn3C)no2)c1,-,-,-,-,-,13µM
Cc1cc(Nc2ncc(Cl)cc2Cl)n(-c2ccccc2C)n1,-,-,?,-,?,-
Cc1cccc(N(C)S(=O)(=O)c2c(C(=O)N3CCCCCC3)c(C)n(C)c2C)c1,.,.,.,-,.,-
COCCNCCCOc1ccc(C(C)(C)c2ccccc2)cc1,-,-,-,-,21µM,?
CCCCOc1ccc(CNC(=O)c2ccc(NC(=O)N3CCCCc4ccccc43)cc2)cc1,.,.,.,-,.,-
CCC1(c2ccc(F)cc2)NC(=O)N(CC(=O)Nc2ccc(C(N)=O)cc2)C1=O (centres undefined),-,-,-,-,-,-
CC(=O)Nc1cc([N+](=O)[O-])cc(NC(C)=O)c1NC(C)=O,.,.,.,-,.,-

# High-throughput results: PubChem BioAssay, National Center for Advancing Translational Sciences (NCATS)
